gsp antagonist: gsp mutant antagonism | AID 624288 | Potency, µM (highest dose often 76.9 µM), hits mostly inhibitors | gsp-mutant cells, cAMP HTRF, 30 min | 340,000 compounds, 0.4% hits; calls by dose curve; cell line not stated here;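 also: intracellular cAMP measured with PDE inhibitor Ro 20-1724 present during compound exposure; nearly all actives have a fitted effect of over 65% in size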
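Measurement of cellular cAMP by homogeneous time-resolved fluorescence following a 30 min compound exposure at 37C. The PDE inhibitor […] was present throughout; the assay buffer was DPBS with 0.05% BSA and 0.005% Tween 20.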
TSHR antag: human thyrotropin receptor antagonism; P16473; TSHR-expressing cells, TSH-stimulated cAMP HTRF, 2 h; active compounds read low; activity change, negative = inhibition, % at 11.5 µM; 330,000 compounds, 0.2% hits; AID 504810;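 active = activity change below a set negative limit, meaning inhibition stronger than a set level, cut at about -70% in these data; inconclusive = activity change between two set negative limits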
Target sequence (P16473 whole entry, looked up): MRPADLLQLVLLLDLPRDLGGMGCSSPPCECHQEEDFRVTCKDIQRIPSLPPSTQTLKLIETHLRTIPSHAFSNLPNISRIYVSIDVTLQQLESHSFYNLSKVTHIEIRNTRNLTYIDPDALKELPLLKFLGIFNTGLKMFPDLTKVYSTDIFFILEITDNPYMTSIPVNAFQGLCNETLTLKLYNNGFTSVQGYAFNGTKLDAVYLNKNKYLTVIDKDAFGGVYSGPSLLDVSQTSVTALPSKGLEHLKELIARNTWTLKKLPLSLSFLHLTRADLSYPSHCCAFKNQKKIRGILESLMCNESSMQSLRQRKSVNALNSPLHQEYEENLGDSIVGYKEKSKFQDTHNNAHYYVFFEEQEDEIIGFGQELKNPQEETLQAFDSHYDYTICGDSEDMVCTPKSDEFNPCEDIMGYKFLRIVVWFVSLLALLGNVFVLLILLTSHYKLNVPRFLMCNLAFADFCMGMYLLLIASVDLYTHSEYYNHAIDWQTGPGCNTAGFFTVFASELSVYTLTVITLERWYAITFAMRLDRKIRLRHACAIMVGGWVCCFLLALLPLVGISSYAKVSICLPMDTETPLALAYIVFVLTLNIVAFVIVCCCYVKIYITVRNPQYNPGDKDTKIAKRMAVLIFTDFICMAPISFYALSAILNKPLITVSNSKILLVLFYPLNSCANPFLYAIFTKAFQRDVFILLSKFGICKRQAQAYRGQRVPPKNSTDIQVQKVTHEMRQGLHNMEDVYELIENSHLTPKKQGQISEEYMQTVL
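Cell-based HTRF cAMP assay; TSHR cells + compound, TSH EC80 (4nM final), 2 h, 37 deg C. Lysis with anti-cAMP cryptate and cAMP-d2, 30 min RT, read 665/620 nm.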
RXFP1 agonist: activates the human relaxin receptor RXFP1; Q9HBX9; HEK293T-RXFP1 cAMP TR-FRET, 30 min; response scale: percent of porcine relaxin response, buffer zero; Potency, µM (highest dose often 57.5 µM), most hits filed as activators; 370,000 compounds, 0.3% hits; active = well fitted activation curve with a large enough effect; inconclusive = small, poorly fitted or top-dose-only effect; also: nearly all actives have a fitted effect of over 60% in size
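HEK293 cells stably expressing RXFP1, treated 30 min at 37C with compounds plus PDE4 inhibitor Ro 20174; cAMP measured by HTRF TR-FRET. Normalized to buffer and 29 nM porcine relaxin; EC50 by Hill fit.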
RXFP1 antagonist: antagonists of human relaxin receptor RXFP1; Q9HBX9; HEK293-RXFP1, relaxin-stimulated cAMP HTRF, 30 min; active compounds read low; activity change, negative = inhibition, % at 57.5 µM; 350,000 compounds, 0.59% hits;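 active = activity change of -60% or lower, but not beyond a set lower limit; inconclusive = change between -60% and -40%, or beyond the set limit; inactive = change above -40%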
gsp ag: gsp mutant agonism | gsp mutant cells, cAMP HTRF, 30 min | Potency, µM (highest dose often 76.9 µM), actives largely listed as activators | 340,000 compounds, 0.13% hits | AID 624287; active = well fitted activation curve with a large enough effect; inconclusive = small, poorly fitted or top-dose-only effect, or another doubt; inactive = no such curve, though single readings can be large or run the other way; cell line not stated here;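 also: phosphodiesterase inhibitor Ro 20-1724 added with compounds to block cAMP breakdown; nearly all actives have a fitted effect of over 60% in size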
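Cells in DMEM/10% FBS with G418 were pretreated with compounds in DMSO plus […] (300 uM stock) for 30 min at 37C. cAMP was measured by HTRF (cAMP-d2 plus anti-cAMP antibody-K) after 30 min at room temperature.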
A number is an active result; ! = not active in a repeat; [ ] = remark or other dose. In the library only some 1% were active in any assay of this set; here they are far more common.

For CC(Sc1ncnc2c1cnn2-c1ccccc1)C(=O)NCC1CCCO1 (stereo not given) the results were gsp antagonist inactive, TSHR antag inactive, RXFP1 agonist inactive, RXFP1 antagonist inactive and gsp ag inactive.
Cc1ccc(SC(CC(=O)c2ccc(F)cc2)C(=O)O)cc1 (stereo not given) was read as gsp antagonist inactive, TSHR antag inactive, RXFP1 agonist inactive, RXFP1 antagonist inactive and gsp ag inactive[15.4 µM].
O=C(NC12CC3CC(CC(C3)C1)C2)c1ccc(-c2ccc(Br)cc2)o1 was read as gsp antagonist inactive, TSHR antag inactive, RXFP1 agonist inactive, RXFP1 antagonist inactive and gsp ag inconclusive.
Screening Cc1cc(NS(=O)(=O)c2ccc(N)cc2)nc(C)n1 returned RXFP1 antagonist inactive.
`CC1CCCN(S(=O)(=O)c2ccc3c(c2)n(C)c(=O)c(=O)n3C)C1` (stereo not given) gave gsp antagonist 50µM, TSHR antag inactive, RXFP1 agonist inactive, RXFP1 antagonist inactive and gsp ag inactive.
Cn1c(CNC(=O)c2ccc(Cl)cc2)nnc1SCC(=O)NC1CCCC1 was read as gsp antagonist inactive, TSHR antag -98.1, RXFP1 agonist inactive, RXFP1 antagonist inactive and gsp ag inactive.
For Cc1nc2ncnn2c(C)c1CCC(=O)NCc1ccccc1Cl the results were RXFP1 agonist inactive.
Screening Cc1ccc(S(=O)(=O)N2CCCC(C)C2)cc1 (stereo not given) returned gsp antagonist inactive, TSHR antag inactive, RXFP1 agonist inactive, RXFP1 antagonist inactive and gsp ag inactive.
`CCOCCCN(C)C1CCN(C(=O)c2oc3ccccc3c2NC(=O)c2cccc([N+](=O)[O-])c2)CC1` gave gsp antagonist inactive, TSHR antag inactive, RXFP1 agonist inactive, RXFP1 antagonist -66 and gsp ag inactive.
Screening O=C1c2oc3ccccc3c(=O)c2C(c2ccc(Br)cc2)N1c1ccccn1 (stereo not given) returned RXFP1 agonist inactive and RXFP1 antagonist inactive.
CN(Cc1ccco1)c1ncnc2ccc(-c3ccc4c(c3)OCCO4)cc12 was read as TSHR antag inactive and RXFP1 agonist inactive.
N#C/C(=C/c1ccc(Sc2nc3ccccc3[nH]2)o1)c1cccc(F)c1 was read as gsp antagonist 35µM, TSHR antag inconclusive, RXFP1 agonist inactive, RXFP1 antagonist inactive and gsp ag inactive.
For COC(=O)c1ccc(NC(=O)CCc2c(C)nc3c(c(C)nn3C(C)(C)C)c2C)cc1 the results were RXFP1 agonist inactive.
Screening O=C(Nc1ccc(N2CCCCC2)cc1)c1ccccn1 returned gsp antagonist inactive, TSHR antag inactive, RXFP1 agonist inactive, RXFP1 antagonist -72.1 and gsp ag inconclusive.
For C=CCn1c(SCC(=O)NC2CCCC2)nc2scc(-c3ccco3)c2c1=O the results were gsp antagonist inactive, TSHR antag inactive, RXFP1 agonist inactive, RXFP1 antagonist -62 and gsp ag inactive.
`CCOCCCn1c(SCC(=O)Nc2ccc(F)cc2)nc2c(sc3ccccc32)c1=O` gave RXFP1 agonist inconclusive and RXFP1 antagonist inactive.
For CCCCC(=O)NC(c1ccc([N+](=O)[O-])cc1)c1c(O)ccc2ccccc12 (stereo not given) the results were gsp antagonist inconclusive, TSHR antag inactive, RXFP1 agonist inactive, RXFP1 antagonist -62 and gsp ag inactive[15.4 µM].
Screening O=C(COc1ccc2c(c1)oc(=O)c1ccccc12)NCCCN1CCOCC1 returned gsp antagonist active, TSHR antag inactive, RXFP1 agonist inactive, RXFP1 antagonist inactive and gsp ag inactive.
For Cc1ccc(NC(=O)CC(C)S(=O)(=O)c2ccc3c(c2)NC(=O)CO3)c(C)c1 (stereo not given) the results were RXFP1 agonist inactive and RXFP1 antagonist inactive.
COc1ccc2cc(CCNC(=O)C(C)(C)C)c(=O)[nH]c2c1 was read as gsp antagonist inactive, TSHR antag inactive, RXFP1 agonist inactive and gsp ag inactive.
`COc1ccc(OCC(=O)N2CCN(c3cccc(Cl)c3)CC2)cc1` gave gsp antagonist inactive, TSHR antag inactive, RXFP1 agonist inactive, RXFP1 antagonist inactive and gsp ag inactive[15.4 µM].
For O=C(Nc1cccc2ccccc12)c1ccc(F)cc1 the results were gsp antagonist inactive, TSHR antag inactive, RXFP1 agonist inactive, RXFP1 antagonist inactive and gsp ag inactive.
For COc1ccc(N2CCN(C(=O)CC(C)S(=O)(=O)c3ccc4c(c3)NC(=O)CO4)CC2)cc1 (stereo not given) the results were gsp antagonist inconclusive, TSHR antag inactive, RXFP1 agonist inactive, RXFP1 antagonist inactive and gsp ag inactive.
`Cc1cccc(-n2c(-c3csc(C(C)C)c3)n[nH]c2=S)c1` gave gsp antagonist inactive, TSHR antag inactive, RXFP1 agonist inactive, RXFP1 antagonist -71 and gsp ag inactive.
`O=S(=O)(c1cccc(C(F)(F)F)c1)N1CCC(Oc2ccc(-n3cnnn3)cc2)CC1` gave RXFP1 agonist inactive and RXFP1 antagonist inactive.
For Cc1cc(Cl)c(S(N)(=O)=O)cc1OCC(=O)NC1CCCCC1 the results were gsp antagonist inactive, TSHR antag inactive, RXFP1 agonist inactive, RXFP1 antagonist inactive and gsp ag inactive.
`COc1cc2nc(Nc3ccc(C)c(C)c3)nc(N)c2cc1OC` gave gsp antagonist inactive, TSHR antag inactive, RXFP1 agonist inactive, RXFP1 antagonist -109.8! and gsp ag inactive.
COc1ccc(CNC(=O)C2CCN(c3nnc(-n4c(C)ccc4C)s3)CC2)c(OC)c1 was read as RXFP1 agonist inactive and RXFP1 antagonist inactive.
For COc1ccc2[nH]c3c(=O)n(CCCCC(=O)NCCN4CCCC4)c(=S)[nH]c3c2c1 the results were gsp antagonist inactive, TSHR antag inactive, RXFP1 agonist inactive, RXFP1 antagonist inconclusive and gsp ag inactive.
For Cc1cc(N2CCN(C(c3ccccc3)c3ccccc3)CC2)n2ncnc2n1 the results were gsp antagonist inactive, RXFP1 agonist inactive, RXFP1 antagonist inconclusive and gsp ag inactive.
For Cc1ccc(C(=O)CC(=O)c2ccccc2C)c(O)c1 the results were gsp antagonist inactive, TSHR antag inactive, RXFP1 agonist inactive, RXFP1 antagonist inactive and gsp ag inactive[15.4 µM].
Cn1c(=O)cc(SCC(=O)NCCCN2CCOCC2)c2ccccc21 was read as gsp antagonist inactive, TSHR antag inactive, RXFP1 agonist inactive, RXFP1 antagonist inactive and gsp ag 22.4µM.
`NC(=O)c1nsc(C(=O)N(CC(=O)NC2CCCC2)c2ccc(F)c(Cl)c2)c1N` gave gsp antagonist inactive, TSHR antag inactive, RXFP1 agonist inactive, RXFP1 antagonist -65.0 and gsp ag inactive.
`CCN1/C(=C/C(C)=C/c2sc3ccccc3[n+]2CC)Sc2ccccc21` gave gsp antagonist 35µM, TSHR antag inactive, RXFP1 agonist inactive, RXFP1 antagonist -119 and gsp ag inactive.
Screening CCC(C)NC(=O)c1sc2ncccc2c1-n1c(C)ccc1C (stereo not given) returned RXFP1 agonist inactive and RXFP1 antagonist inactive.
Screening CC1Cc2cc(-c3csc(NC(=O)Cc4cccs4)n3)ccc2N1S(C)(=O)=O (stereo not given) returned gsp antagonist inactive, TSHR antag -72, RXFP1 agonist inactive, RXFP1 antagonist inactive and gsp ag inactive.

Screening results from PubChem.
